Assay outcomes from PubChem BioAssay.
This is a sample that favours compounds with a hit; in the whole collection about 32% have one here.
CYP2C19 act: human CYP2C19 activators, primary screen, biochemical, luminescence; activation factor at 5 µM; Cytochrome P450 2C19 (Homo sapiens), P33261; recombinant CYP2C19, luciferin-H EGE luminescence; active compounds read high; 0 = fully inhibited enzyme, 1 = untreated enzyme; 96,000 tested, under 10 active;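 active = activation factor of at least 2 at 5 µM in the primary screen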;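 note: 0 = wells with 2.5 mM tranylcypromine and 1 = vehicle-only wells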
Target sequence (P33261 whole entry, looked up): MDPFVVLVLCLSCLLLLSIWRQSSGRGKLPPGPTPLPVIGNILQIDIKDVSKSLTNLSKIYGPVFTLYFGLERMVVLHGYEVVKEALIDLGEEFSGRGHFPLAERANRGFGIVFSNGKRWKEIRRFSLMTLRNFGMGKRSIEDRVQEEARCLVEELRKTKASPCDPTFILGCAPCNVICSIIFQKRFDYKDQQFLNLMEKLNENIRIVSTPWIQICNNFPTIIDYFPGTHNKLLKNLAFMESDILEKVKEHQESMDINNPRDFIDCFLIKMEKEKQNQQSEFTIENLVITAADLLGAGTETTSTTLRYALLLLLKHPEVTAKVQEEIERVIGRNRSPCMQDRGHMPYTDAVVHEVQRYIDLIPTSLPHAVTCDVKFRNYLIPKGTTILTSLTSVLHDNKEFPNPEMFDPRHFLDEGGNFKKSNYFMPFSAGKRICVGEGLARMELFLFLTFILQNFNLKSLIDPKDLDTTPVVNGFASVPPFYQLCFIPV
PostGolgi yeast: phenotypic screen on post-Golgi transport, primary screen; hit rate 0.9% among 98,000; inhibition, % at 10 µM; post-Golgi transport phenotypic cell assay;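 note: yeast cells grown in 1536-well plates; yeast grown about 18 h at 30C before absorbance read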
PostGolgi ctrl: growth inhibition of yeast control strain, primary screen, counter-screen for post-Golgi transport modulator project | efflux-deficient yeast background strain, growth absorbance A615, 16 h | inhibition, % at 10 µM | hit rate 5% among 98,000
CYP2C9 inhib: blockers of cytochrome P450 2C9 activity – biochemical, luminescence, ADME assay, primary screen; P11712; CYP2C9 Supersomes, luciferin-H conversion; inhibition, % at 5 µM; hit rate 20% among 96,000;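 active = blocking of liver enzyme CYP2C9 beyond about 50% at 5 µM, limit read from the data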
CYP2C19 inh: blockers of cytochrome P450 2C19 activity – biochemical, luminescence, ADME assay, primary screen | inhibition, % at 5 µM | CYP2C19 Supersomes, luciferin-H EGE luminescence, 30 min | P33261 | AID 778, 2007 | hit rate 21% among 96,000;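 active = CYP2C19 inhibition above a set limit at 5 µM in the primary screen, cut at about 50% in these data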;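 note: plate controls were negative control wells for no effect and 2.5 mM tranylcypromine positive control for full effect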
CYP2C9 act: human CYP2C9 activators, primary screen, biochemical, luminescence; recombinant CYP2C9, luciferin-H conversion; active compounds read high; factor 1 = untreated enzyme, 0 = blocked; hit rate 1.4% among 96,000; AID 1024, 2008; activation factor at 5 µM; Cytochrome P450 2C9 (Homo sapiens), P11712;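 active = activation factor of 2 or more for CYP2C9 at a 5 µM dose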;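 note: 0 = sulfaphenazole-blocked wells and 1 = vehicle-only wells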
An asterisk follows results filed as active; . = not tested or not shown. Cut-off read from the data, not from the text of the source, unless noted: active = inhibition above about 30%; inactive = the rest.

SMILES | CYP2C19 act | PostGolgi yeast | PostGolgi ctrl | CYP2C9 inhib | CYP2C19 inh | CYP2C9 act
Cn1c(=O)c2c(ncn2CC(=O)N2CCN(c3ccc(F)cc3)CC2)n(C)c1=O | 1 | 3.6 | 8.2 | 77.7* | -0.2 | 0.2
Cc1cc(C)n(-c2nc(Nc3ccccc3)nc(-n3nc(C)cc3C)n2)n1 | 0.7 | 3.4 | 19.8 | 10.6 | 29.1 | 0.9
CC(C)C(=O)N1CCN(c2ccc(NC(=O)c3ccc4c(c3)OCCO4)cc2Cl)CC1 | 0.7 | 2.1 | 1.0 | 34.8 | 25.1 | 0.7
Cc1ccc(NC(=O)CC2S/C(=N/c3nccs3)N(C)C2=O)cc1C (centres undefined) | 0.1 | -8.1 | -2.8 | 78.7* | 85.7* | 0.2
CCCCCCOc1ccc(OCC(O)CN2C(=O)NC(C)(C)C2=O)cc1 (centres undefined) | 0.9 | -7.0 | 7.5 | 13.6 | 14.7 | 0.9
O=C(CSc1nncs1)N1c2ccccc2Sc2ccccc21 | 0.4 | 1.1 | 28.0 | 37.0 | 62.4* | 0.6
O=C(CCN1c2ccccc2Sc2ccccc21)OCc1nnc(-c2ccccc2)o1 | 0 | -0.2 | 10.3 | 95.1* | 95.7* | 0
COc1ccc2c(Cl)c(C(=O)NCCCn3ccnc3)sc2c1Cl | 0.1 | -17.3 | -7.0 | 88.2* | 88.1* | 0.1
CCC(C)c1ccc2oc(-c3ccc(NC(=O)Cn4cnc5c(=O)n(C)c(=O)n(C)c54)cc3)nc2c1 (centres undefined) | 0.9 | -16.5 | 75.9* | 48.2 | 11.8 | 0.5
CSCCOC(=O)C1=C(C)Nc2ccc(C)cc2S1 | 0.5 | -1.1 | -1.8 | 60.6* | 49.9 | 0.4
COc1ccc(CCNc2nc(-c3sc(C)nc3C)cs2)cc1OC | 0.7 | -1.7 | 11.2 | 22.0 | 26.8 | 0.8
CC1CC(c2ccccc2)n2nc(N3C(=O)c4ccccc4C3=O)nc2N1 (centres undefined) | 0.9 | 0.0 | 1.3 | 3.9 | 5.2 | 1
COC1=C(OC)c2ccccc2C(C(=O)O)N/C1=C(/C)Nc1ccncc1 (centres undefined) | 1 | -5.9 | -7.6 | -11.2 | 0.1 | 1.1
O=S(=O)(/C=C/c1ccccc1)n1cnc2ccccc21 | 0.5 | -5.3 | 2.1 | 17.5 | 46.1 | 0.8
COc1cc(C=O)ccc1OCc1c(C)noc1C | 0.2 | 4.8 | 1.7 | 47.6 | 84.7* | 0.5
CC(=O)c1c(C)cc(C)c(CSc2nc(C)cc(=O)[nH]2)c1C | 1 | . | . | 26.4 | -1.0 | 0.7
COc1ccc(OC)c(N(CC(=O)N2CCN(c3cc(Cl)ccc3C)CC2)S(C)(=O)=O)c1 | 0.8 | -10.3 | -4.0 | -20.4 | 19.3 | 1.2
Cc1cccc(N2CCN(C(=O)c3ccncc3)CC2)c1C | 0 | 7.9 | 1.4 | 86.0* | 99.9* | 0.1
Cc1ccnc2nc(C(=O)OCC(=O)Nc3ccc4c(c3)OC(F)(F)O4)nn12 | 1.1 | -5.5 | 1.7 | -1.9 | -7.5 | 1
O=C(c1ccccc1Oc1ccccc1)N1CCN(c2ccccc2)CC1 | 0 | 14.2 | 21.2 | 97.7* | 95.9* | 0
O=C(CN1C(=O)c2cccc3cccc1c23)N1CCN(c2ccc(F)cc2)CC1 | 0.9 | 19.3 | 10.0 | -118.6 | 5.3 | 2.2*
CCOC(=O)c1[nH]c(C)c(C(=O)N2CCOCC2)c1C | 1 | 2.8 | 6.4 | 4.7 | 3.2 | 1
O=C(Nc1cccc2ccccc12)OC1C=CS(=O)(=O)C1 (centres undefined) | . | 5.2 | 0.6 | . | . | .
O=C(Nc1ccc2nc3n(c(=O)c2c1)CCCCC3)c1ccccn1 | 0.9 | -7.8 | -1.7 | 53.4* | 13.6 | 0.5
